Reference: PubChem BioAssay (EPA / NIEHS)
Records with an inconclusive call do not appear. The source made the active and inactive calls. How the source made its calls, unless noted: active means hit-call score of the fitted dose curve at least 0.9, where 1 is the maximum; inactive means score below 0.9.

Tests used:
[1] = target: Paired box protein Pax-6 (Homo sapiens) (UniProt P26367); experiment: ATG_Pax6_CIS: Attagene CIS-FACTORIAL HepG2 Assay for human Paired Box 6 (PAX6) (AID 2282956); settings: HepG2 CIS-FACTORIAL PAX6 reporter transcription, RNA readout; actives raise or lower the signal
Chain of Paired box protein Pax-6 (Homo sapiens) (P26367 whole entry, looked up): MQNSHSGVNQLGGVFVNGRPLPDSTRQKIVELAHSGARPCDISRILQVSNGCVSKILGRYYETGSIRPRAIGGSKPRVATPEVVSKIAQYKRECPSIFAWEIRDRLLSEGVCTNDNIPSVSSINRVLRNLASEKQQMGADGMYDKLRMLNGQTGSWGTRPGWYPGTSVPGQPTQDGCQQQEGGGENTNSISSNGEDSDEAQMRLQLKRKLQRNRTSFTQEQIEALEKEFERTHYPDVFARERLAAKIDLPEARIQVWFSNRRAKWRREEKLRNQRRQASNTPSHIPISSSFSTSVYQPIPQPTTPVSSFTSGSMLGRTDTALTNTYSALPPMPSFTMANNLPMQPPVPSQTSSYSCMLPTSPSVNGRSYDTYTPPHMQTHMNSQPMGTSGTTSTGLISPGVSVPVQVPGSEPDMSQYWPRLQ
In short: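 Read-out is reporter transcript level, measured by RT-PCR with fluorescent primer extension and capillary electrophoresis after 24 h dosing of transfected HepG2 cells. Activity in either direction fitted relative to DMSO control.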

[2] = ATG_PPRE_CIS: Attagene CIS-FACTORIAL HepG2 Assay for human Peroxisome Proliferator-activated Response Element (PPRE) (AID 2282958); settings: HepG2 PPRE cis-element reporter, Attagene transcription factor profiling; actives raise or lower the signal
In short: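 Transcript-level reporter induction in transfected HepG2 cells after 24 h chemical exposure, quantified by fluorescence from RT-PCR products separated by capillary electrophoresis.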

[3] = ATG_RORE_CIS: Attagene CIS-FACTORIAL HepG2 Assay for human RAR-related Orphan Receptor Element (RORE) (AID 2282959); settings: HepG2 Attagene cis-factorial RORE reporter, mRNA; actives raise or lower the signal
In short: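 Multiplexed reporter assay measuring mRNA induction from a cis promoter element in transiently transfected HepG2 cells after 24 h treatment. Detection via RT-PCR and capillary electrophoresis fluorescence; DMSO serves as baseline.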

[4] = ATG_Sox_CIS: Attagene CIS-FACTORIAL HepG2 Assay for human SRY-box transcription factor (SOX) (AID 2282960); settings: HepG2 Attagene cis-factorial SOX reporter, mRNA; actives raise or lower the signal
In short: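 Cells were transfected with reporter constructs under cis-regulatory promoters, then exposed to chemicals for 24 h. Reporter transcripts were quantified by fluorescence after RT-PCR and capillary electrophoresis; activity was fitted in both directions against DMSO.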

[5] = target: Transcription factor Sp1 (Homo sapiens) (UniProt P08047); experiment: ATG_Sp1_CIS: Attagene CIS-FACTORIAL HepG2 Assay for human Specificity Protein 1 (Sp1) (AID 2282961); settings: HepG2 Sp1 cis-reporter transcription, actives raise or lower the signal
Chain of Transcription factor Sp1 (Homo sapiens) (P08047 whole entry, looked up): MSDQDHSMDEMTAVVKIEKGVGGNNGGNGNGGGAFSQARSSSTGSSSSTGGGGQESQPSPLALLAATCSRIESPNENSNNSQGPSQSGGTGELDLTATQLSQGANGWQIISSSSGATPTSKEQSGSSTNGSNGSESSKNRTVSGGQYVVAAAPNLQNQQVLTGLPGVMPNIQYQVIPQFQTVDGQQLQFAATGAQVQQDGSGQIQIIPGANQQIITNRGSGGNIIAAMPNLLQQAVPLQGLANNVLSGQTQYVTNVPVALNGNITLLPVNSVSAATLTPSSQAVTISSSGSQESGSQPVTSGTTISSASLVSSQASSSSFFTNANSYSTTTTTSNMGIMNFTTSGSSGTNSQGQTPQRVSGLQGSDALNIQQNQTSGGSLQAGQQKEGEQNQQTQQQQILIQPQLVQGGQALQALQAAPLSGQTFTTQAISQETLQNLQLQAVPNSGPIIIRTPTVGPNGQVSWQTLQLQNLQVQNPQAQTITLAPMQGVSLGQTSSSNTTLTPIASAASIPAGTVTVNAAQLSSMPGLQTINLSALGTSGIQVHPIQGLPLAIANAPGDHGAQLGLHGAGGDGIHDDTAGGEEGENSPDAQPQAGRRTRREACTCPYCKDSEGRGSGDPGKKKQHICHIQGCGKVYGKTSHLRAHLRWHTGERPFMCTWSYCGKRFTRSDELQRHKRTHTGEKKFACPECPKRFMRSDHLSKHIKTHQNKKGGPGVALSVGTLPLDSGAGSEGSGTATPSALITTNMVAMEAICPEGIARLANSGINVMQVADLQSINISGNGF
In short: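 Measures mRNA induction of an Sp1-linked reporter in HepG2 cells 24 h post-dosing. Multiplexed reporters read by RT-PCR and capillary electrophoresis; DMSO serves as negative control and baseline.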

[6] = ATG_SREBP_CIS: Attagene CIS-FACTORIAL HepG2 Assay for human Sterol Regulatory Element Binding (SREBP) (AID 2282962); settings: HepG2 Attagene cis-factorial SREBP reporter, mRNA; actives raise or lower the signal
In short: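 Endogenous SREBP activity read as cis-element-driven reporter transcript in transiently transfected HepG2, 24 h post-dosing; quantified via RT-PCR plus capillary electrophoresis of fluorescent fragments. Gain or loss of signal fitted relative to DMSO baseline.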

[7] = target: Signal transducer and activator of transcription 3 (Homo sapiens) (UniProt P40763); experiment: ATG_STAT3_CIS: Attagene CIS-FACTORIAL HepG2 Assay for human Signal Transducer and Activator of Transcription 3 (STAT3) (AID 2282963); settings: HepG2, Attagene cis-factorial STAT3 reporter transcription; actives raise or lower the signal
Chain of Signal transducer and activator of transcription 3 (Homo sapiens) (P40763 whole entry, looked up): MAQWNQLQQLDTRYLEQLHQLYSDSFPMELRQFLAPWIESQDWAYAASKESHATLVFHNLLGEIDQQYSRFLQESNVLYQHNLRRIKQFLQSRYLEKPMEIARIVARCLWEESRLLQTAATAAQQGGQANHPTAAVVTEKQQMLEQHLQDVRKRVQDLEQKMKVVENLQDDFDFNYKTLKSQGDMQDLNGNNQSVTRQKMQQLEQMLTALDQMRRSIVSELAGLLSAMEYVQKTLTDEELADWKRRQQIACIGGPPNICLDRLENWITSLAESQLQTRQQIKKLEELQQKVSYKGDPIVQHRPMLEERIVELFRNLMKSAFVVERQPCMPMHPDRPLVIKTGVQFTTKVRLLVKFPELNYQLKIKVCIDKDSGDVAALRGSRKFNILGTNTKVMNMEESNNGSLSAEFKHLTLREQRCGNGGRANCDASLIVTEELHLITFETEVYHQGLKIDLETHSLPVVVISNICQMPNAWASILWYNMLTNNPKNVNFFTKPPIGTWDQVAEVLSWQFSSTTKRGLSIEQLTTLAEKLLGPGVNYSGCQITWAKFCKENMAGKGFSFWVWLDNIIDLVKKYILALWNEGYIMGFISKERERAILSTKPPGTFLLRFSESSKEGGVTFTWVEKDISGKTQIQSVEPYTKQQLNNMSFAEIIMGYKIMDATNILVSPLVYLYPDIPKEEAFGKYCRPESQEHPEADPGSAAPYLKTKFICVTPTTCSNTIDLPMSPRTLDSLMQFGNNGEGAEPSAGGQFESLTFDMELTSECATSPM
In short: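 Readout is reporter transcript quantified by RT-PCR and capillary electrophoresis, with 6-FAM primer extension and HpaI digestion. Total RNA is taken 24 h after dosing transiently transfected HepG2 carrying cis-regulated reporter units. Bidirectional fit against DMSO.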

[8] = ATG_TA_CIS: Attagene CIS-FACTORIAL HepG2 Assay for human TA Basal Promoter (AID 2282964); settings: HepG2 Attagene CIS-factorial TA basal promoter reporter; actives raise or lower the signal
In short: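 Read-out: fluorescent reporter-transcript fragments resolved by capillary electrophoresis after RT-PCR and HpaI digestion. Source: HepG2 cells carrying transiently transfected multi-reporter cis constructs, treated 24 h. Endpoint fitted bidirectionally relative to DMSO.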

[9] = ATG_TCF_b_cat_CIS: Attagene CIS-FACTORIAL HepG2 Assay for human T-Cell-Factor with beta-catenin (TCF/b-cat) (AID 2282965); settings: HepG2 TCF/beta-catenin cis-reporter transcription, actives raise or lower the signal
In short: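 Measured: reporter mRNA in HepG2 transiently transfected with cis-promoter reporter units, 24 h after chemical addition. Fitting was bidirectional, DMSO as negative control.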

[10] = ATG_TGFb_CIS: Attagene CIS-FACTORIAL HepG2 Assay for human Transforming Growth Factor (TGF) (AID 2282967); settings: HepG2 Attagene CIS TGFb reporter, mRNA transcription; actives raise or lower the signal
In short: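 Transient MRTU transfection of HepG2 (FuGene 6). Dose 24 h. TriZol RNA, oligo(dT) RT, PCR, 6-FAM primer extension, HpaI cut, CE. Bidirectional fit, DMSO = baseline.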

[11] = ATG_VDRE_CIS: Attagene CIS-FACTORIAL HepG2 Assay for human Vitamin D Receptor Element (VDRE) (AID 2282968); settings: HepG2 VDRE cis-reporter transcription, actives raise or lower the signal
In short: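 Readout is VDRE-driven reporter mRNA reflecting endogenous factor activity in human HepG2 cells, sampled 24 h post-dose. Quantification used labelled RT-PCR products separated by capillary electrophoresis; bidirectional analysis relative to DMSO.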

[12] = target: X-box-binding protein 1 (Homo sapiens) (UniProt P17861); experiment: ATG_Xbp1_CIS: Attagene CIS-FACTORIAL HepG2 Assay for human X-box Binding Protein 1 (XBP1) (AID 2282972); settings: HepG2 XBP1 cis-element reporter, Attagene multiplex; actives raise or lower the signal
Chain of X-box-binding protein 1 (Homo sapiens) (P17861 whole entry, looked up): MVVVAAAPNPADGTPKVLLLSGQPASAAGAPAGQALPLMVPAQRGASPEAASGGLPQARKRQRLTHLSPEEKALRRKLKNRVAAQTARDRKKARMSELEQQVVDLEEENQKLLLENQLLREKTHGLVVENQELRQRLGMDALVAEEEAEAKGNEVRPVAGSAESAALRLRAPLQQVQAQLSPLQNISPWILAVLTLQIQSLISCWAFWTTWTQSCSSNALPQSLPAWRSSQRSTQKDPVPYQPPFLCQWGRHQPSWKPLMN
In short: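 Reporter transcripts were quantified by RT-PCR with fluorescent primer extension and capillary electrophoresis after 24 h chemical exposure. Cells: transiently transfected HepG2 carrying cis-regulated reporter constructs; data fitted bidirectionally relative to DMSO.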

[13] = ATG_M_19_TRANS: Attagene TRANS-FACTORIAL HepG2 Assay for M19 Transcription Factor (Internal Marker) (AID 2282974; active means hit-call score of the fitted dose curve at least 0.9, where 1 is the maximum); settings: HepG2 Attagene TRANS-FACTORIAL M19 internal marker reporter
In short: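 After transfection of HepG2 with GAL4-UAS-driven reporter constructs, cells are dosed for 24 h. Total RNA is reverse-transcribed, reporter sequences PCR-amplified and labelled, then HpaI-digested and sized by capillary electrophoresis.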

[14] = ATG_GAL4_TRANS: Attagene TRANS-FACTORIAL HepG2 Assay for GAL4 (Internal Marker) (AID 2282976; active means hit-call score of the fitted dose curve at least 0.9, where 1 is the maximum); settings: HepG2 Attagene TRANS GAL4 internal marker reporter
In short: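 In transfected human HepG2 liver cells dosed 24 h, GAL4 reporter mRNA serves as a baseline marker. Detection by RT-PCR with fluorescent capillary electrophoresis, activity fitted upward relative to DMSO.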

[15] = target: Estrogen-related receptor gamma (Homo sapiens) (UniProt P62508); experiment: ATG_ERRg_TRANS: Attagene TRANS-FACTORIAL HepG2 Assay for human Estrogen-Related Receptor gamma (ERRg) (AID 2282977; active means hit-call score of the fitted dose curve at least 0.9, where 1 is the maximum;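 further: hits increase reporter signal over DMSO so potencies reflect activators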); settings: HepG2 Attagene TRANS reporter, ERRg transactivation
Chain of Estrogen-related receptor gamma (Homo sapiens) (P62508 whole entry, looked up, the tested form may be a part): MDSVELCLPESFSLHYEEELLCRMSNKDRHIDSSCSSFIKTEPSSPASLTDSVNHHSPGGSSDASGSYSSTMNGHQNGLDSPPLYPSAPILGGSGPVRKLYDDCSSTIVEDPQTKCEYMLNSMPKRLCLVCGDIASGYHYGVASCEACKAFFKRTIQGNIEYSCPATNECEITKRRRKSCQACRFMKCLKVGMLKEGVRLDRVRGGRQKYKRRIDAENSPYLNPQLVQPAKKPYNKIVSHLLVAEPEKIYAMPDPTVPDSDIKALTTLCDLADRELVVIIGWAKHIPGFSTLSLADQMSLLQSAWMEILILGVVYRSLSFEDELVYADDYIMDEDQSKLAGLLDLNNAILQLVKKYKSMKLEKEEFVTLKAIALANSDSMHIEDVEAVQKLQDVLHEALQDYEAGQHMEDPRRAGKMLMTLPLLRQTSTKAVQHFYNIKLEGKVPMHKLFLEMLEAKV
In short: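 Induction of reporter transcripts through a chimeric NR-Gal4 protein is quantified in transfected human HepG2 liver cells after 24 h chemical exposure, using RT-PCR with capillary electrophoresis detection and DMSO as baseline.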

[16] = ATG_TAL_CIS: Attagene CIS-FACTORIAL HepG2 Assay for human TAL Basal Promoter (AID 2282966); settings: HepG2 Attagene cis-factorial TAL promoter reporter; actives raise or lower the signal;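 further: background control endpoint measuring basal TAL promoter reporter mRNA not a specific factor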
In short: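 Background-control endpoint: basal TAL promoter reporter transcripts in transiently transfected HepG2, measured 24 h after dosing. Read-out by RT-PCR with fluorescent primer extension and capillary electrophoresis; gain or loss of signal fitted relative to DMSO.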

[17] = target: Nuclear receptor subfamily 1 group I member 3 (Homo sapiens) (UniProt Q14994); experiment: ATG_CAR_TRANS: Attagene TRANS-FACTORIAL HepG2 Assay for human Constitutive Androstane Receptor (CAR) (AID 2282969; active means hit-call score of the fitted dose curve at least 0.9, where 1 is the maximum;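 further: activators raise reporter mRNA above DMSO so AC50 marks induction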); settings: HepG2 Attagene TRANS-FACTORIAL CAR reporter
Chain of Nuclear receptor subfamily 1 group I member 3 (Homo sapiens) (Q14994 whole entry, looked up, the tested form may be a part): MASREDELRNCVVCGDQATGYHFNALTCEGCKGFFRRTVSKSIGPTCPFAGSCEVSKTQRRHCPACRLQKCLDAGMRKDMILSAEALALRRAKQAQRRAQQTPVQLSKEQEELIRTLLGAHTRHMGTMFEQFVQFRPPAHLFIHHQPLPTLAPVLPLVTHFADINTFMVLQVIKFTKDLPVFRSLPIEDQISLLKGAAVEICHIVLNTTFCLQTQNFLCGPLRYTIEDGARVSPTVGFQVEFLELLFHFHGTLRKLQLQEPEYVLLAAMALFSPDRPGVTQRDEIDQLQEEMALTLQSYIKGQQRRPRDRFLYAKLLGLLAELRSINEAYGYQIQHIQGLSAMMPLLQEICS
In short: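 Signal is reporter mRNA induction relative to DMSO, measured 24 h after dosing by RT-PCR with fluorescent primer extension and capillary electrophoresis. Human HepG2 liver cells carried transiently transfected chimeric NR-Gal4/GAL4-UAS reporter constructs.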

[18] = target: Steroid hormone receptor ERR1 (Homo sapiens) (UniProt P11474); experiment: ATG_ERRa_TRANS: Attagene TRANS-FACTORIAL HepG2 Assay for human Estrogen-Related Receptor alpha (ERRa) (AID 2282971; active means hit-call score of the fitted dose curve at least 0.9, where 1 is the maximum); settings: HepG2 Attagene TRANS reporter, ERRa transactivation
Chain of Steroid hormone receptor ERR1 (Homo sapiens) (P11474 whole entry, looked up, the tested form may be a part): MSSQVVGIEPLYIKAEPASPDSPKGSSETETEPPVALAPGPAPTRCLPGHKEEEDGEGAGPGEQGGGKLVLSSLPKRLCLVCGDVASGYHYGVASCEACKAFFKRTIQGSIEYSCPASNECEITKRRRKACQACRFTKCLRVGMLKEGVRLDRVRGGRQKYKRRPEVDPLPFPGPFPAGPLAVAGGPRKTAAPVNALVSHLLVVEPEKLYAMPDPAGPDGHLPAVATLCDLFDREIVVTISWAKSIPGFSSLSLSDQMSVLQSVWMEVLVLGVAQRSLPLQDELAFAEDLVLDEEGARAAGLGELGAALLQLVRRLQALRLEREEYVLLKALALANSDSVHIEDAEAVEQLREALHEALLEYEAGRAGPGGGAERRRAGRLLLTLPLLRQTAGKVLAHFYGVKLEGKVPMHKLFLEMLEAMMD
In short: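 Reporter transcripts from ERRa-Gal4 chimera activity measured in transiently transfected human HepG2 cells 24 hours after dosing, using RT-PCR with 6-FAM primer extension, HpaI digestion and capillary electrophoresis; DMSO is baseline.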

Measured: AC50

COc1cc(CCC(C)=O)ccc1O
not listed: [16] | [17] | [18]
inactive: all other assays above

C=CCCCCCCCCCC
not listed: [3] | [11] | [15] | [16] | [17] | [18]
inactive: all other assays above

CC(=O)Nc1ccc(C(=O)CCl)cc1
inactive: [2] | [3] | [7] | [8] | [9] | [16] | [10]
active: [1] 9 µM | [4] 8.57 µM | [5] 8.32 µM | [11] 8.84 µM | [12] 7.85 µM

C=CC(=O)OCCC#N
active: [1] 47.9 µM | [4] 41.1 µM | [11] 48.8 µM | [12] 36.4 µM
not listed: [6] | [13] | [14]
inactive: all other assays above

CCOC(=O)[C@@H](C)Oc1ccc(Oc2nc3ccc(Cl)cc3o2)cc1
active: [2] 100 µM
not listed: [3] | [6] | [8] | [14] | [17] | [18]
inactive: all other assays above

Nc1ccccc1[N+](=O)[O-]
not listed: [11] | [14] | [15] | [17]
inactive: all other assays above
